BAZ2B block: inhibitors of human BAZ2B bromodomain; Q9UIF8; AID 504333; Potency, µM (series often up to 114 µM), for the others: top-dose activity change, negative = inhibition, actives largely listed as inhibitors; AlphaScreen BAZ2B-H3K14Ac peptide displacement; hit rate 4.4% among 360,000; also: % is scaled to controls: 0 for no effect and ±100 for the full control effect; nearly all actives have a fitted effect of over 60% in size
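Complex of BAZ2B and biotin-H3K14Ac (50 nM apiece) forms over 30 min at RT, then faces library compounds up to 110 uM for another 30 min; AlphaScreen beads added, 20 min dark incubation, luminescence read.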
G9a inh: inhibitors of human histone lysine methyltransferase G9a. Q96KQ7. G9a H3K9 monomethylation, AlphaScreen, 2 h. Potency, µM (series often up to 102 µM), inactives show at the highest dose activity, negative = inhibition, actives largely listed as inhibitors. hit rate 8.8% among 350,000. AID 504332; also: % is scaled to controls: 0 for no effect and ±100 for the full control effect; nearly all actives have a fitted effect of over 75% in size
Target sequence (Q96KQ7 913-1193 limits assumed): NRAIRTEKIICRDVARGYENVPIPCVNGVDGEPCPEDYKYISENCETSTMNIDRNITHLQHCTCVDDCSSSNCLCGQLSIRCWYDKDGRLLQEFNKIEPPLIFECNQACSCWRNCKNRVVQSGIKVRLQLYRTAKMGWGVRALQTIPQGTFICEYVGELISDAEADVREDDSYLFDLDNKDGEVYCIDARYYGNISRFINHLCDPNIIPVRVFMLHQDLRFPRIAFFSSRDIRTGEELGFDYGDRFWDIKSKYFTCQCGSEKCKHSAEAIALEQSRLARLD
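Step 1: enzyme (final 20 nM) with compound, 15 min RT. Step 2: substrate peptide 500 nM and SAM 20 uM, 2 h RT. Step 3: anti-H3K9me1 antibody and AlphaScreen beads, 10 min, then plate read.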
PLK1 PBD inh: inhibitors of human PLK1 polo-box domain binding | P53350 | Plk1 PBD binding of FITC phosphopeptide, fluorescence polarization | Potency, µM, for inactives: max response, negative = inhibition, actives largely listed as inhibitors | hit rate 2.8% among 360,000; also: series mostly up to about 57 µM; % is scaled to controls: 0 for no effect and ±100 for the full control effect; nearly all actives have a fitted effect of over 65% in size
12-LOX inh: inhibitors of human 12S-lipoxygenase ALOX12. purified 12hLO, xylenol orange hydroperoxide absorbance. Potency, µM (top dose mostly 108 µM), for the others: top-dose activity change, negative = inhibition, most hits filed as inhibitors. AID 1671190. hit rate 1.1% among 580,000; also: % is scaled to controls: 0 for no effect and ±100 for the full control effect
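Purified human 12hLO at 150 nM in 25 mM Hepes, 0.01% Triton X-100, pH 7.0, preincubated 15 min at room temperature with compound. Reaction started with 40 uM arachidonic acid, 30 min at room temperature. Hydroperoxide measured by Fe-xylenol orange, 573/405 nm absorbance ratio.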
JMJD2A Tudor inh: blocks the human JMJD2A Tudor domain. AlphaScreen JMJD2A-Tudor / H3K4me3 peptide binding. AID 504339. hit rate 4.4% among 390,000. Potency, µM (highest dose often 114 µM), for the others: at the highest dose activity change, negative = inhibition, hits mostly inhibitors. O75164; also: % is scaled to controls: 0 for no effect and ±100 for the full control effect; nearly all actives have a fitted effect of over 50% in size
HP1b binding inh: blocks HP1-beta chromodomain binding to methylated histone tails; P83916; AlphaScreen HP1-beta / biotin-H3K9me3 peptide binding; Potency, µM (top dose mostly 114 µM), without a hit: at the top dose activity change, negative = inhibition, usual class: inhibitors; hit rate 0.56% among 390,000; AID 540317; also: nearly all actives have a fitted effect of over 70% in size
Target sequence (P83916 whole entry, looked up): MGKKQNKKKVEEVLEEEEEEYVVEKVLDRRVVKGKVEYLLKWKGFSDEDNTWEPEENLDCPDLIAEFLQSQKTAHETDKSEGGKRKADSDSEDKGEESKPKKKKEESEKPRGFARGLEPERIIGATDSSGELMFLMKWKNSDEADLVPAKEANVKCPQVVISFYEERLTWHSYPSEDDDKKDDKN
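AlphaScreen: HP1-beta (50 nM) preformed 30 min with biotin-H3(1-18)K9me3 peptide (50 nM) in PBS pH 7.4, 0.01% Tween-20. Compound added for 30 min at RT, then streptavidin donor/nickel chelate acceptor beads (10 ug/mL) for 30 min.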
Active calls of the source: *; [ ] = another dose, or the depositor's remark. Shown are actives, neighbours in structure and some others; about 9% of the full set was active somewhere. Calls follow the shape of the dose curve; as a rule, active = well fitted curve in the direction sought with a large enough effect; inconclusive = small, poorly fitted or top-dose-only effect, or another doubt; inactive = no such curve, though single readings can be large; an effect the other way counts as inactive or inconclusive. Potency is read from the fitted curve at half-maximal effect.

Screening COc1ccc(NC(=S)N(CCCN2CCOCC2)Cc2cn(C)c3ccccc23)cc1OC returned BAZ2B block inconclusive, G9a inh 50.1µM*, PLK1 PBD inh inconclusive, 12-LOX inh 2.7%, JMJD2A Tudor inh -26.9% and HP1b binding inh -3.4%.
For CSc1cccc(NC(=O)C2C3C=CC4(O3)C2C(=O)N(CCN2CCOCC2)C4C(=O)NC2CCCCC2)c1 (centres undefined) the results were BAZ2B block -18.6%, G9a inh 50.1µM*, PLK1 PBD inh -5.9%, 12-LOX inh -12.5%, JMJD2A Tudor inh -7.1% and HP1b binding inh 34.5%.
`COc1ccc2ccc3c(c2c1)N=CC1(O3)N(C)c2ccccc2C1(C)C` (centres undefined) gave BAZ2B block -10.1%, G9a inh 5.62µM*, PLK1 PBD inh -23.9%, JMJD2A Tudor inh 44.7µM* and HP1b binding inh inconclusive.
Screening CNC(=O)c1cc(Cl)c(OC)c(OC)c1 returned BAZ2B block -0.9%, G9a inh 7.94µM*, PLK1 PBD inh 26.7µM*, 12-LOX inh inconclusive, JMJD2A Tudor inh -34.9% and HP1b binding inh inconclusive.
For CCCCN(CCCC)CCNC(=O)c1cc(-c2cccnc2)nc2ccc(S(=O)(=O)N3CCC(C)CC3)cc12 the results were BAZ2B block 7.6%, G9a inh -22.7%[59 µM], 12-LOX inh -18.3%, JMJD2A Tudor inh -11.2% and HP1b binding inh 50.6%.
Screening CCCN1Cc2cccc(C(=O)Nc3ccc4c(c3)OCO4)c2C1=O returned BAZ2B block inconclusive, G9a inh 10.5%[12.7 µM], PLK1 PBD inh -1.6%, 12-LOX inh -17.7%, JMJD2A Tudor inh -13.6% and HP1b binding inh -6.4%.
Screening Cc1ccc(CN2CCCNC2=O)cc1 returned BAZ2B block inconclusive, G9a inh -5.8%, PLK1 PBD inh -3.0%, 12-LOX inh 16.0%, JMJD2A Tudor inh -15.3% and HP1b binding inh 2.9%.
`CSc1oc(-c2ccco2)nc1S(=O)(=O)c1ccc(Br)cc1` gave BAZ2B block -32.0%, G9a inh 39.8µM*, PLK1 PBD inh -16.1%, 12-LOX inh -6.0%[57.4 µM], JMJD2A Tudor inh -33.3% and HP1b binding inh 27.7%.
Screening COC(=O)c1cc(C#N)c(NCc2ccccc2)nc1C returned BAZ2B block 3.0%, G9a inh 0.4%, PLK1 PBD inh 3.36µM*, 12-LOX inh 0.0%, JMJD2A Tudor inh inconclusive and HP1b binding inh inconclusive.
COc1ccc(Nc2c(-c3ccc(C)o3)nc3ccccn23)cc1 was read as JMJD2A Tudor inh inconclusive and HP1b binding inh -17.9%.
Screening OC(COc1ccccc1)CN1CCCC1 (centres undefined) returned BAZ2B block 79.4µM*, G9a inh -28.7%, PLK1 PBD inh 5.0%, 12-LOX inh inconclusive, JMJD2A Tudor inh 56.2µM* and HP1b binding inh 0.5%.
For CCn1c(O)c(N=Nc2ccc(Cl)c(C(=O)O)c2)c2ccccc21 the results were BAZ2B block -18.2%, G9a inh inconclusive, PLK1 PBD inh -19.9%, 12-LOX inh -12.8%, JMJD2A Tudor inh -35.3% and HP1b binding inh -11.1%.
Cc1ccc2c(c1)c1c3n2CCN(CC(N)=O)C3CCC1 (centres undefined) was read as BAZ2B block 23.8%, PLK1 PBD inh -9.2%, 12-LOX inh inconclusive, JMJD2A Tudor inh -6.2% and HP1b binding inh 21.2%.
`C=CCNC1=C(Cl)C(=O)N(c2ccccc2Cl)C1=O` gave BAZ2B block 22.4%, G9a inh 23.0%, PLK1 PBD inh -0.1%, 12-LOX inh -28.2%, JMJD2A Tudor inh 14.0% and HP1b binding inh 70.9%.
Screening Cc1nc2nc(C)n(CCN3CCOCC3)c(=O)c2c(-c2cccc([N+](=O)[O-])c2)c1C(=O)CCCCCCCCCCN1CCC(c2ccccc2)(c2ccccc2)CC1 returned PLK1 PBD inh 0.8%, 12-LOX inh inconclusive, JMJD2A Tudor inh 25.1µM* and HP1b binding inh 39.8µM*.
Screening COCCN(C(=O)CSc1nnc(-c2ccc(Cl)cc2)o1)c1c(N)n(CC(C)C)c(=O)[nH]c1=O returned BAZ2B block 7.9%, G9a inh 131.9%, PLK1 PBD inh 2.0%, 12-LOX inh inconclusive, JMJD2A Tudor inh 2.1% and HP1b binding inh 33.2%.
COc1ccc(N2CCN(C(=O)c3cc(C4CC4)nn3-c3ccccc3)CC2)cc1 was read as BAZ2B block 44.7µM*, G9a inh inconclusive, PLK1 PBD inh -5.9%, 12-LOX inh -10.3%, JMJD2A Tudor inh 50.1µM* and HP1b binding inh inconclusive.
Screening COc1ccc(N=C2SC(C(N)=O)CC(=O)N2Cc2ccc3c(c2)OCO3)cc1 (centres undefined) returned BAZ2B block 79.4µM*, G9a inh -4.1%, PLK1 PBD inh -15.0%, 12-LOX inh -17.3%, JMJD2A Tudor inh 79.4µM* and HP1b binding inh 9.4%.
Screening Cc1ccccc1OCc1ccc(-c2nc(C#N)c(NCc3cccnc3)o2)o1 returned BAZ2B block 31.6µM*, G9a inh 11.2µM*, 12-LOX inh -11.7%, JMJD2A Tudor inh 15.8µM* and HP1b binding inh -11.7%.
For O=C(O)CNS(=O)(=O)c1c(Cl)cc(Br)cc1Cl the results were 12-LOX inh -22.0%.
COc1ccc(CNC(=O)c2c([S-])n(-c3ccc(C)cc3)c3cccc[n+]23)cc1 was read as G9a inh 3.98µM*, PLK1 PBD inh inconclusive, 12-LOX inh inconclusive, JMJD2A Tudor inh 3.16µM* and HP1b binding inh 11.9%.
COc1ccc(N2CCN(C(=O)CCS(=O)(=O)c3ccc(C)cc3)CC2)cc1 was read as BAZ2B block inconclusive, G9a inh 50.1µM*, PLK1 PBD inh -20.0%, 12-LOX inh -7.6%, JMJD2A Tudor inh -27.9% and HP1b binding inh -12.4%.
For O=C(c1ccco1)N1CCN(C(=O)c2ccc(-c3ccc([N+](=O)[O-])cc3)o2)CC1 the results were PLK1 PBD inh -20.9%, 12-LOX inh inconclusive, JMJD2A Tudor inh 39.8µM* and HP1b binding inh -32.9%.
`COc1cc(Cl)c(C)cc1NCC(=O)Nc1cccc(S(=O)(=O)N2CCCC2)c1` gave BAZ2B block inconclusive, G9a inh 11.2µM*, PLK1 PBD inh -13.7%, 12-LOX inh 484.6%, JMJD2A Tudor inh inconclusive and HP1b binding inh -17.8%.
For O=c1[nH]cnc2c1ncn2C1OC(CO)C(O)C1O (centres undefined) the results were G9a inh 23.1%[59 µM], PLK1 PBD inh -1.5%, 12-LOX inh 0.8%, JMJD2A Tudor inh -7.6% and HP1b binding inh 3.1%.
For Cc1cc(NC(=O)c2ccc3nccnc3c2)ccc1Br the results were PLK1 PBD inh -2.3%, 12-LOX inh -17.2%, JMJD2A Tudor inh -8.3% and HP1b binding inh 28.1%.
Screening Cn1ccnc1Sc1cc(NCCCO)c([N+](=O)[O-])c2nonc12 returned BAZ2B block -8.0%, G9a inh 56.2µM*, PLK1 PBD inh 2.99µM*, 12-LOX inh -17.1%, JMJD2A Tudor inh -16.1% and HP1b binding inh 3.0%.
Screening CSc1ccccc1C(=O)OCC(=O)N1CCCCCC1 returned PLK1 PBD inh 2.9%, 12-LOX inh 1.8%, JMJD2A Tudor inh -8.3% and HP1b binding inh 5.8%.
`COc1cccc(-n2c(-c3cccc(S(=O)(=O)N(C)C)c3)n[nH]c2=S)c1` gave G9a inh 2.51µM*, PLK1 PBD inh 4.5%, 12-LOX inh inconclusive, JMJD2A Tudor inh 8.91µM* and HP1b binding inh 13.8%.

Bioassay records: PubChem BioAssay, National Center for Advancing Translational Sciences (NCATS)
